This is a sample that favours compounds with a hit; in the whole collection about 21% have one here.
Shiga inhibitor: A qHTS for Small Molecule Inhibitors of Shiga Toxin | Vero cells, Shiga toxin protein synthesis inhibition reporter | inhibition, % at 38.7 µM | 290,000 compounds, 9.2% hits; in the data active means inhibition mostly above about 28%, no sharp cut-off; inactive means mostly below about 43%; further: 0% is about no effect
Pf growth 96h: Primary qHTS for delayed death inhibitors of the malarial parasite plastid, 96 hour incubation; P. falciparum luciferase reporter growth, 96 h; AID 504834, 2011; 320,000 compounds, 6.9% hits; Potency, µM (highest dose often 28.7 µM), inactives show at the top dose activity change, negative = inhibition, hits mostly inhibitors; further: potency means the concentration at half of the fitted maximal effect; on the % scale 0 is the no-effect control and ±100 the full control effect
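Infected RBCs, 2% Hct / 0.05% parasitemia final; luciferase-reporter P. falciparum; cpd 96 h, 37 C, 5% CO2; luciferase detection reagent; luminescence.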
CHX counter: Cycloheximide Counterscreen for Small Molecule Inhibitors of Shiga Toxin | max response, % | cell reporter, cycloheximide protein synthesis inhibition counterscreen | 300,000 compounds, 12% hits; in the data active means max response mostly above about 13%, no sharp cut-off; inactive means mostly below about 14%; further: read at 38.3 µM for the half of the compounds with a filed dose; 0% is about no effect
Pf growth 48h: Primary qHTS for delayed death inhibitors of the malarial parasite plastid, 48 hour incubation; P. falciparum luciferase growth in erythrocytes, 48 h; 310,000 compounds, 5.9% hits; Potency, µM (titrated, usually from 28.7 µM), without a hit: top-dose activity change, negative = inhibition, actives largely listed as inhibitors; AID 504832, 2011; further: potency means the concentration at half of the fitted maximal effect; on the % scale 0 is the no-effect control and ±100 the full control effect
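Parasite viability was followed by luminescence of a genomically integrated firefly luciferase. Cultures held 0.1% parasitemia at 2% hematocrit (final), incubated under 5% CO2 at 37 C.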
NS1 inh: qHTS Assay for Inhibitors of Influenza NS1 Protein Function; Potency, µM (doses to about 46.1 µM), for inactives: at the highest dose activity, positive = more growth; 270,000 compounds, 0.4% hits; calls by dose curve; further: potency means the concentration at half of the fitted maximal effect; actives are rising curves; nearly all actives have a fitted effect of over 50% in size
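A cell-based growth assay was used: compounds that relieve NS1-induced slow growth of budding yeast raise OD600. Assay medium was yeast nitrogen base with ammonium sulphate and -URA supplement, pH 6.0, with 2% galactose.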
SARS PLP yeast: qHTS of Yeast-based Assay for SARS-CoV PLP; S. cerevisiae expressing SARS-CoV PLpro, growth rescue; Potency, µM (top dose mostly 32.9 µM), for the others: top-dose activity, positive = growth rescue, actives largely listed as activators; 330,000 compounds, 0.19% hits; AID 485353, 2010; calls by dose curve; further: potency means the concentration at half of the fitted maximal effect; 0% is about no effect; nearly all actives have a fitted effect of over 55% in size
* hit, by the source's call; ? = inconclusive; · = no result given; [ ] = another dose, or the depositor's remark. Unless noted, the call rests on the fitted dose curve; in most records, active means well fitted inhibition curve with a large enough effect; inconclusive means small, poorly fitted or top-dose-only effect, or another doubt; inactive means no such curve, though single readings can be large or run the other way.

SMILES | Shiga inhibitor | Pf growth 96h | CHX counter | Pf growth 48h | NS1 inh | SARS PLP yeast
CCOC(=O)c1ccc(NC(=S)NCCc2ccc(OC)c(OC)c2)cc1 | -8 | 10µM* | -1 | ? | -1% | -1%
CCSCc1nnc(SCC(=O)c2ccc(OC)cc2)n1C | 13 | · | 11 | 16% | -2% | 1%
CN=c1scc(C)n1/N=C/c1cc(Br)c(O)c(Br)c1 | 51 | 17% | 18* | 5% | · | -6%
CC(NC=C1C(=O)OC(C)(C)OC1=O)C(=O)O (configuration not stated) | -9 | 9.3µM* | -5 | 23% | · | -5%
O=C(c1ccc(-c2ccccc2)c(F)c1)C1CCCN(CCO)C1 (configuration not stated) | 68 | 12% | 15* | ? | 2% | 0%
COc1ccc(C2/C(=C(/O)c3ccc4c(c3)CC(C)O4)C(=O)C(=O)N2CCCN2CCOCC2)cc1 (configuration not stated) | -1 | 32% | 19* | 13% | -3% | 3%
C[C@H](c1ccccc1)n1nnc(COCc2ccccc2)c1C#CCOCc1ccccc1 | -3 | ? | 2 | ? | -12% | -3%
Cc1cc(C)n2cc(CSc3ncn[nH]3)nc2n1 | 1 | 10% | 1 | 11% | · | 2%
CS(=O)(=O)N1CCc2cc(C(=O)OCC(=O)c3ccccc3)ccc21 | 49 | -19% | 23* | · | -6% | -3%
CCOc1ccc(CNC(=O)C2Cc3cc(S(=O)(=O)N4CCCCC4)ccc3N2C(C)=O)cc1 (configuration not stated) | -7 | 10µM* | -1 | -20% | 18% | -1%
O=C(CSc1ccc(Cl)cc1)Nc1ccc(NC(=O)c2ccco2)cc1 | 17 | 37% | 8 | 16% | 29% | 2%
CN(C(=O)c1ccc2c(c1)CCN2S(C)(=O)=O)c1ccccc1 | 10 | ? | -3 | -7% | -2% | -1%
Cc1ccc(OCCC(=O)N(CC(=O)Nc2ccccc2C(F)(F)F)Cc2ccco2)cc1 | · | ? | · | ? | · | -2%
CCOC(=O)N1CCN(C(=O)COC(=O)c2ccc(Cl)nc2)CC1 | · | · | · | · | · | 2%
Cc1nnc(NC(=O)c2cccc(Br)c2)s1 | -9 | 17% | 1 | · | -48% | -14%
O=C(Nc1ccc(N2CCOCC2)cc1)c1cc(-n2cnnc2)ccc1Cl | -3 | -10% | -3 | 10% | 5% | 3%
CC(=O)Nc1ccc(C(=O)N2CCN(S(=O)(=O)c3ccc4c(c3)OCCCO4)CC2)cc1 | · | ? | · | ? | · | -4%
CC(NC(=O)/C(=C\c1ccco1)NC(=O)c1ccccc1Br)C(=O)O (configuration not stated) | -15 | 2% | -3 | 15% | · | 2%
CSc1nc2sc3c(c2c(=O)n1C)CCC(C)C3 (configuration not stated) | 11 | -15% | 22* | 30% | -2% | 5%
CCn1c2ccccc2c2cc(/C=N/NC(=O)c3cc(O)cc(O)c3)ccc21 | 6 | 15% | 4 | ? | -8% | -1%
CCc1cc(=O)oc2c(C)c(OC(C)C(=O)NCCCn3ccnc3)ccc12 (configuration not stated) | -1 | ? | -3 | -15% | 3% | -10%
O=C1/C(=C/c2ccc(O)cc2)COc2ccccc21 | 45* | 38% | 29* | 108% | -19% | -6%
CCOc1ccccc1NC(=O)CSc1nnc(-c2cnccn2)n1C | -24 | 1.9µM* | -3 | -1% | -4% | -2%
O=C(CSc1nnc([C@@H]2CCCN2)o1)c1ccc(Cl)cc1 | 102* | 124% | 22* | 118% | -3% | -1%
O=c1c2ccccc2nnn1CSc1ncnc2ccccc12 | -23 | ? | -2 | 2% | -1% | 12%
SMILES | Shiga inhibitor | Pf growth 96h | CHX counter | Pf growth 48h | NS1 inh | SARS PLP yeast
COc1ccc(-n2nc(C(=O)NCCCN3CCOCC3)c3ccccc3c2=O)c(OC)c1 | -3 | -7% | -3 | -5% | -6% | -14%
Cc1ccc(CSCC(=O)NCc2cccs2)cc1 | 18 | 16% | -3 | 23% | · | -2%
Cc1c(C(=O)O)sc2nc3n(c(=O)c12)CCC3 | -3 | 17% | -1 | 9% | · | 0%
Cn1c(C(=O)N(Cc2ccccc2)Cc2cccs2)cc2sccc21 | 18 | -16% | 9 | -20% | -41% | -3%
COc1ccc(N(CC(=O)Nc2ccccc2C(F)(F)F)C2=NC3CS(=O)(=O)CC3S2)cc1 (configuration not stated) | -3 | ? | -3 | ? | -15% | -1%
COc1ccc(N2CCCC2)c(NC(=O)c2ccc(Br)o2)c1 | 1 | 16% | -1 | -13% | -27% | -4%
CC(O)C(O)C(O)C(O)/C=N/NC(=O)c1ccccc1 (configuration not stated) | 86* | ? | 38* | ? | 2% | 9%
Cn1cccc1-c1cc(C(=O)N/N=C/c2ccc([N+](=O)[O-])cc2)[nH]n1 | 5 | 2% | -7 | 21% | 12% | 3%
O=C(CCc1c[nH]c2ccccc12)N1CCCCCCC1 | 24 | -12% | 11 | -19% | -7% | 2%
COc1ccc(C(C[N+](=O)[O-])c2c(C)[nH]c3ccccc23)cc1OC (configuration not stated) | -5 | ? | -7 | 2.1µM* | -7% | -15%
CCn1c(=O)c(C(=O)NNS(=O)(=O)c2ccc(Br)cc2)c(O)c2ccccc21 | 14 | 5% | 7 | -2% | 0% | 2%
CCN1CCN(S(=O)(=O)c2ccc(Cl)c(C(=O)N(CC)CC(=O)Nc3ccc(OC)cc3)c2)CC1 | -7 | 13µM* | -4 | -13% | -5% | -4%
COc1ccc(NC(=O)CNC(=O)C2CCCCC2)cc1 | 20 | -11% | 22* | 55% | -15% | -3%
O=c1ccc(Oc2nc(N3CCCCC3)nc(N3CCCCC3)n2)n[nH]1 | 12 | 3.7µM* | -6 | 14% | 0% | 3%
CN1C(=O)CC2(C=CC(=O)C=C2OC(=O)c2ccccc2)c2ccccc21 (configuration not stated) | 15 | · | 2 | · | · | ·
O=C1CCC(=O)N1CCSC(=S)N1CCSCC1 | 60* | 65% | 14* | 37% | -5% | 0%
Cc1cccc(C)c1NC(=O)CSc1nnc(-c2cnccn2)n1C | -4 | 10% | -2 | 7% | -2% | -1%
O=C(Nc1ccccc1C(=O)O)/C(=C/c1ccc([N+](=O)[O-])cc1)NC(=O)c1ccc(Br)o1 | 26 | 79% | 4 | 2% | · | 4%
COC(=O)C1=C[C@@H](C(=O)OC)C2C3=C(C(=O)[C@@]2(C)NC(=O)c2ccccc2)[C@H](c2ccccc2)n2c(=O)n(-c4ccccc4)c(=O)n2[C@@H]3C1 (some centres not stated) | 2 | · | -4 | · | · | ·
c1ccc(C2Nc3ccccc3-c3nc4ccccc4n32)cc1 (configuration not stated) | 57 | · | 31* | ? | -125% | -25%
O=S(=O)(c1ccccc1)c1ccc(N2CCCCCC2)cc1 | · | ? | 21* | ? | -15% | -1%

Compound activity from PubChem BioAssay.
